Measured values reported in PubChem BioAssay (Tox21).
Inconclusive results are not listed. The source made the active and inactive calls. Unless noted, calls follow the shape of the full dose curve.

Experiments:
[1] = qHTS assay to identify small molecule agonists of the sonic hedgehog signaling (Shh) pathway (AID 1259368); settings: NIH/3T3 Gli1-Luc reporter, luciferase, 24 h; series mostly up to 92.4 µM;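 also: NIH/3T3-derived 3T3Gli1-Luc cells carrying a stable Gli1-driven firefly luciferase reporter; nearly all actives have a fitted effect of over 15% in size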
Method in brief: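 Following a 24 hr incubation with DMSO-dissolved compounds at 37 C, 5% CO2, Gli1-Luc NIH/3T3-derived cells received luciferase reagent for 30 min at room temperature prior to luminescence measurement.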

[2] = qHTS assay to identify small molecule antagonists of the sonic hedgehog signaling (Shh) pathway (AID 1259369); settings: NIH/3T3 Gli1-Luc reporter, Shh antagonist, luminescence 24 h; series mostly up to 92.4 µM; also: nearly all actives have a fitted effect of over 45% in size
Method in brief: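 Read-out is luminescence from a firefly luciferase gene controlled by the Gli1 response element, in 3T3Gli1-Luc cells pre-incubated 4hr then exposed to compounds and conditioned medium for 24hr.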

[3] = qHTS assay to identify small molecule agonists of the androgen receptor (AR) signaling pathway in the presence of an antagonist - cell viability counter screen (AID 1259379; active = well fitted curve in the direction sought with a large enough effect in the repeat runs; an effect the other way counts as inactive or inconclusive;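 also: MDA-kb2 human breast cancer cells carrying an MMTV luciferase reporter; nearly all actives have a fitted effect of over 25% in size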); settings: MDA-kb2 viability, CellTiter-Fluor, 16 h; series mostly up to 92.4 µM
Method in brief: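 Each compound was tested at 15 concentrations on MDA-kb2 cells in the presence of 3.0uM nilutamide. Viability was measured by CellTiter-Fluor fluorescence after a 16 hr incubation at 37C in a CO2-free atmosphere.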

[4] = qHTS assay to identify small molecule agonists of the estrogen receptor beta (ER-beta) signaling pathway - cell viability counter screen (AID 1259380; active = well fitted curve in the direction sought with a large enough effect in the repeat runs; an effect the other way counts as inactive or inconclusive; also: nearly all actives have a fitted effect of over 30% in size); settings: ER-beta-bla HEK293T viability, CellTiter-Glo luminescence, 16 h; series mostly up to 92.4 µM
Method in brief: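 Compounds dissolved in DMSO were pin-transferred onto ER-beta-UAS-bla HEK293T cells that had settled 6 hr, and exposure ran 16 hr at 37C. Following the reporter read, CellTiter-Glo luminescence after 30 min at room temperature indicated cytotoxicity.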

[5] = qHTS assay to identify small molecule antagonists of the estrogen receptor beta (ER-beta) signaling pathway - cell viability counter screen (AID 1259382; active = well fitted curve in the direction sought with a large enough effect in the repeat runs; an effect the other way counts as inactive or inconclusive;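 also: HEK293T cells carrying ER-beta-UAS-bla reporter stimulated with estradiol; nearly all actives have a fitted effect of over 55% in size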); settings: ER-beta-UAS-bla HEK293T viability, CellTiter-Glo luminescence, 16 h; series mostly up to 92.4 µM
Method in brief: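 CellTiter-Glo ATP luminescence measured after the LiveBLAzer read in the same wells; ER-beta-UAS-bla HEK293T cells, 16 hr compound treatment with 1nM 17-beta-estradiol agonist at 37C, 5% CO2.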

[6] = qHTS assay to identify small molecule agonists or antagonists of the thyroid stimulating hormone receptor (TSHR) signaling pathway - wild type cell line counter screen (AID 1259384); settings: HEK293 wild type, cAMP HTRF counter-screen; series mostly up to 92.4 µM
Method in brief: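 Counter screen in untransfected Hek293: compounds (15-point titration, triplicate) plus phosphodiesterase inhibitor Ro20-1724 added after 18 h plating; 30 min RT. Intracellular cAMP via competitive d2/cryptate immunoassay, 1 h incubation.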

[7] = molecular target: Estrogen receptor (Homo sapiens) (UniProt P03372); assay: qHTS assay to identify small molecule agonists of the estrogen receptor alpha (ER-alpha) signaling pathway in the presence of an antagonist (AID 1259383); settings: VM7Luc4E2 cells, ERE-luciferase, +ICI-182,780, 22 h; series mostly up to 92.4 µM; also: top concentration of the series differs between compounds; nearly all actives have a fitted effect of over 15% in size
Chain of Estrogen receptor (Homo sapiens) (P03372 whole entry, looked up): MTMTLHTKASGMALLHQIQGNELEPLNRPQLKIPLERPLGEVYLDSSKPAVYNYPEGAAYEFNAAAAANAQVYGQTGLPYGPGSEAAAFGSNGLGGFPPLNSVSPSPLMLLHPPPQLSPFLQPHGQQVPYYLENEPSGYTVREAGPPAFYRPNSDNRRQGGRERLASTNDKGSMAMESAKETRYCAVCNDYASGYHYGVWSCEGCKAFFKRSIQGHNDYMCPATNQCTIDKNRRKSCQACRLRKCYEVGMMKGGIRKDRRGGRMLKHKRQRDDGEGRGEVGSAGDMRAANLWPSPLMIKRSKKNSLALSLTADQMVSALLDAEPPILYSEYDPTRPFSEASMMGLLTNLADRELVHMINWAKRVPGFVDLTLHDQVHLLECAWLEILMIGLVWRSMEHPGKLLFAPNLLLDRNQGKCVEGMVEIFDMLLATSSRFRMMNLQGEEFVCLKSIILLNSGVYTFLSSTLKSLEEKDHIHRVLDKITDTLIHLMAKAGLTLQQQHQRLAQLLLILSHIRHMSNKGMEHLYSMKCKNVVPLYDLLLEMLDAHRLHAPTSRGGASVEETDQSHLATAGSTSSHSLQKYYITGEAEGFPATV
Method in brief: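 Luminescent ERE-luciferase reporter, VM7Luc4E2 cells (endogenous ER-alpha); 10.0nM ICI-182,780 final; 15-point compound titration; 22hr at 37C; ONE-Glo, 30min RT.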

[8] = molecular target: Androgen receptor (Homo sapiens) (UniProt P10275); assay: qHTS assay to identify small molecule agonists of the androgen receptor (AR) signaling pathway in the presence of an antagonist (AID 1259381); settings: MDA-kb2 MMTV-luciferase, AR agonist + nilutamide, 16 h; series mostly up to 42.5 µM; also: nearly all actives have a fitted effect of over 15% in size
Chain of Androgen receptor (Homo sapiens) (P10275 whole entry, looked up): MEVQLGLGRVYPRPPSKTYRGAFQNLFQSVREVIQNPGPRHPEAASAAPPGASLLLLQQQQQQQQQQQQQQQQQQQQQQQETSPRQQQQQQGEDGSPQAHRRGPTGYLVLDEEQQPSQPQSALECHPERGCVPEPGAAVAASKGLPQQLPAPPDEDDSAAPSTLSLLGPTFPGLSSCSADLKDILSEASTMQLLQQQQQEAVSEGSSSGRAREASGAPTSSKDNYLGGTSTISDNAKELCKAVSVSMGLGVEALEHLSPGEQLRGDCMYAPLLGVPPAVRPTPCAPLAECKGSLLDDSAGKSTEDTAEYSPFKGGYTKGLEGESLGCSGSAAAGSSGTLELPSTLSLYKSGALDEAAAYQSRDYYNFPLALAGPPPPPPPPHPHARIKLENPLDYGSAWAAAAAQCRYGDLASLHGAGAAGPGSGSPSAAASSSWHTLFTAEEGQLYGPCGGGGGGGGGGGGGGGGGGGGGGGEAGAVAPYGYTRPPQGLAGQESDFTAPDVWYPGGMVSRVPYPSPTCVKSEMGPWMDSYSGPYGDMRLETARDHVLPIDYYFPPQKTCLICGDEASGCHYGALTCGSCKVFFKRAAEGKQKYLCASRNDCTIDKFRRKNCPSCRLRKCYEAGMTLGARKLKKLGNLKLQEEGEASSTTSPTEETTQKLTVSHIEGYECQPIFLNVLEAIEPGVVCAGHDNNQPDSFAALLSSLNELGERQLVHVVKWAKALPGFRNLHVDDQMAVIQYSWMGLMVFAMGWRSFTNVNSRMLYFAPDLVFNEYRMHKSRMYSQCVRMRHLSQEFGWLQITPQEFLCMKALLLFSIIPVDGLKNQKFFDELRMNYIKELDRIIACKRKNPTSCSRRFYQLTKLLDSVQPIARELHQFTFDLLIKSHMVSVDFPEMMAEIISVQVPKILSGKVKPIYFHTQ
Method in brief: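 Plated MDA-kb2 cells (3,000/well) were pre-incubated 5hr, given nilutamide (3.0uM final) or buffer, then dosed with compounds in DMSO at 15 concentrations. Luciferase activity was quantified by luminescence after 16hr at 37C.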

[9] = molecular target: Estrogen receptor beta (Homo sapiens) (UniProt Q92731); assay: qHTS assay to identify small molecule antagonists of the estrogen receptor beta (ER-beta) signaling pathway (AID 1259378; active = well fitted inhibition curve with a large enough effect in the signal ratio in the repeat runs, not every such curve was filed as active; the % refers to the signal ratio); settings: ER-beta-UAS-bla HEK293T, beta-lactamase FRET ratio, 16 h; series mostly up to 92.4 µM
Chain of Estrogen receptor beta (Homo sapiens) (Q92731 whole entry, looked up): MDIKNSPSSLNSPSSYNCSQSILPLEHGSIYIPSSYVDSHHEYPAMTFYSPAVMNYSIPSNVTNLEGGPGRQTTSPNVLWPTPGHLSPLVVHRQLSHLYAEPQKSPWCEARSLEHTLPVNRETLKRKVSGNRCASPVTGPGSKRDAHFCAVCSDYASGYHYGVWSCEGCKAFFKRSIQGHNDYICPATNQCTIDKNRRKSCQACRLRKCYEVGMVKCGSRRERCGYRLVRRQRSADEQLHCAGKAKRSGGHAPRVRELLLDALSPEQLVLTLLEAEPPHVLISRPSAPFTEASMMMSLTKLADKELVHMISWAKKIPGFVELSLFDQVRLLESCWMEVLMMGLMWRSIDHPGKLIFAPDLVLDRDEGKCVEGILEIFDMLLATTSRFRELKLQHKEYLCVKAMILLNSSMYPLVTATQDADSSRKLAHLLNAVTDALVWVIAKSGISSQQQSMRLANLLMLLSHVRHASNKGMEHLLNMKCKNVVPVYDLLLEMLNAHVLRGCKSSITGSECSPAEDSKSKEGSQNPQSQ
Method in brief: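 Antagonist mode: compounds added to beta-lactamase reporter HEK293T ER-beta-UAS cells stimulated with E2 (1nM final), 16 hr at 37C. LiveBLAzer B/G FRET substrate, 2 hours room temperature, fluorescence read-out.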

Measured: Potency

Fc1c(F)c(F)c(Br)c(F)c1F
inactive: [1] | [2] | [3] | [4] | [5] | [6]

Nc1ccc(S(=O)(=O)O)cc1
inactive: [1] | [2] | [3] | [5] | [7]

CCCCC(CC)CNCC(CC)CCCC (centres undefined)
inactive: [1] | [2] | [3] | [4] | [5] | [6]

O=C(O)c1ccccc1NCCc1ccccc1
inactive: [1] | [2] | [3] | [8] | [5] | [6]

CCN(Cc1cccc(S(=O)(=O)O)c1)c1ccc(C(=C2C=CC(=[N+](CC)Cc3cccc(S(=O)(=O)[O-])c3)C=C2)c2ccccc2)cc1
inactive: [1] | [2] | [3] | [4] | [5] | [7] | [6]

CCCCC(=O)O[C@]1(C(=O)CO)CC[C@H]2[C@@H]3CCC4=CC(=O)CC[C@]4(C)[C@H]3[C@@H](O)C[C@@]21C
inactive: [1] | [2] | [3] | [4] | [5] | [7] | [6]

CC(=O)OCC(=O)[C@@]12OC(C)(C)O[C@@H]1C[C@H]1[C@@H]3C[C@H](F)C4=CC(=O)C=C[C@]4(C)[C@@]3(F)[C@@H](O)C[C@@]12C
inactive: [1] | [9] | [3] | [4] | [5] | [7] | [6]
